# From PubChem BioAssay
# Active and inactive are the calls of the source.
# Tests used:
# [1] = binders of probe aFSTL3 on microarray, primary screen, stem cell growth factor project, biochemical, small-molecule microarray, fluorescence 635/667 (AID 1064); details: higher = more signal;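 also: measures binding of the biotinylated anti-FSTL3 antibody to printed compounds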
# [2] = binders from COS7 lysate, DM2A8 probe, primary screen, torsin A project, cell lysate, small-molecule microarray, fluorescence 635/667 (AID 1065); details: higher = more signal, COS7 lysate expressing mutant human TOR1A
# [3] = binders of probe aFGF2 on microarray, primary screen, stem cell growth factor project, biochemical, small-molecule microarray, fluorescence 635/667 (AID 1067); details: higher = more signal;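 also: measures binding of biotinylated aFGF2 protein to printed compounds on slides; z-score merges feature fluorescence and signal-to-noise across triplicate slides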
# [4] = binders of probe aFGF10 on microarray, primary screen, stem cell growth factor project, biochemical, small-molecule microarray, fluorescence 635/667 (AID 1071); details: higher = more signal;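 also: score merges 667 nm spot intensity and signal to noise from triplicate slides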
# [5] = target: Neurogenic locus notch homolog protein 2 (Homo sapiens) (UniProt Q04721); assay: Notch2 binders on small-molecule microarrays, primary screen, biochemical, small-molecule microarray, 635 nm fluorescence, stem cell growth factors (AID 1073); details: Notch2 binding, higher = more signal
# [6] = target: Pro-neuregulin-1, membrane-bound isoform (Homo sapiens) (UniProt Q02297); assay: NRG1 binders on small-molecule microarrays, primary screen, psychiatric disease protein project, biochemical, small-molecule microarray, fluorescence 635/667 (AID 1075); details: NRG1 binding, 635 nm fluorescence, higher = more signal;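 also: score combines 667 nm spot fluorescence with signal to noise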
# Chain of Pro-neuregulin-1, membrane-bound isoform (Homo sapiens) (Q02297 whole entry, looked up, the tested form may be a part, canonical isoform): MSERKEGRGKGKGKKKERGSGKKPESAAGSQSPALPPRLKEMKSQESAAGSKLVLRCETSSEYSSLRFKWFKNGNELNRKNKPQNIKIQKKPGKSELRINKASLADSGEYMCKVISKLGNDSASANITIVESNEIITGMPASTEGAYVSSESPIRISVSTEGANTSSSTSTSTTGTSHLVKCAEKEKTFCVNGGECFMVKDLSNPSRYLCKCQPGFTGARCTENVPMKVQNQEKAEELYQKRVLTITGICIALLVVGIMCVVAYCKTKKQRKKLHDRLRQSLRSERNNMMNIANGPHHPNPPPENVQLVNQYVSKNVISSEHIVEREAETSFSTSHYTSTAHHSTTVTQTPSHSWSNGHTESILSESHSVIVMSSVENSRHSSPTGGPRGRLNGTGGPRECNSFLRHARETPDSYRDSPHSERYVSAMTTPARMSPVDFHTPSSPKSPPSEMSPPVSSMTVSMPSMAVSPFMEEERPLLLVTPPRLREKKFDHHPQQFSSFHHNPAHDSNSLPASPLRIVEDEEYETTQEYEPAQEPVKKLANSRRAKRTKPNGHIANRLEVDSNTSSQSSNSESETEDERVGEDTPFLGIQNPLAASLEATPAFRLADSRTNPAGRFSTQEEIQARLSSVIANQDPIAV
# [7] = test system: Neuregulin-1 EGF-like domain; assay: binders of neuregulin-1 EGF-like domain, primary screen, biochemical, small-molecule microarray, 635 nm fluorescence (AID 1081); details: small-molecule microarray binding, higher = more signal;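 also: binding of the protein to compounds printed on small-molecule microarray slides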
# [8] = FRG1 promoter luciferase signal modulators, primary screen, FRG1 inhibition for FSHD, cell-based, C2C12 myotubes, firefly/Renilla luciferase, luminescence (AID 1084); details: higher = more signal, called active from +8 up or from −8 down
# [9] = binders of probe aFST on microarray, primary screen, stem cell growth factor project, biochemical, small-molecule microarray, fluorescence 635/667 (AID 1086); details: higher = more signal;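 also: score merges 667 nm fluorescence with signal-to-noise of each printed compound spot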
# [10] = binders of probe aHhip on microarray, primary screen, stem cell growth factor project, biochemical, small-molecule microarray, fluorescence 635/667 (AID 1087); details: higher = more signal;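 also: score merges spot fluorescence at 667nm with spot signal to noise ratio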
# [11] = test system: PRMT1 (protein arginine N-methyltransferase 1); assay: PRMT1 binders on small-molecule microarrays, primary screen, biochemical, small-molecule microarray, 635 nm fluorescence (AID 1088); details: small-molecule microarray binding, higher = more signal;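 also: binding of Prmt1 protein to compounds spotted on small-molecule microarray slides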
# [12] = yeast growth modulation, basal conditions, primary screen, YJM789 clinical isolate, OD600, 24 h (AID 1089);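 also: growth of clinical yeast isolate S. cerevisiae YJM 789 seeded 1000 cells per well; test concentration not given here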; details: S. cerevisiae YJM789 growth, higher = more signal, called active from +8 up or from −8 down
# [13] = fission yeast growth modulation, primary screen, strain 972, OD600, 24 h, no modulator (AID 1090);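 also: basal condition with compound alone and no growth modifier present; test concentration not given here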; details: S. pombe 972 growth, higher = more signal, called active from +8 up or from −8 down
# [14] = S. cerevisiae growth modulation with rapamycin, primary screen, strain BY4716, OD600, 96 h (AID 1091); details: higher = more signal, called active from +8 up or from −8 down; also: test concentration not given here
# [15] = target: Torsin-1A-interacting protein 2 (Homo sapiens) (UniProt Q8NFQ8); assay: LULL1 binders on small-molecule microarray, primary screen, cell lysate, human LULL1 lysate, 635/667 nm fluorescence (AID 1092); details: hLULL1 lysate binding, 635 nm fluorescence, higher = more signal;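 also: probe is lysate of COS7 cells overexpressing human LULL1; score merges per-feature 667 nm fluorescence with signal-to-noise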
# Chain of Torsin-1A-interacting protein 2 (Homo sapiens) (Q8NFQ8 whole entry, looked up): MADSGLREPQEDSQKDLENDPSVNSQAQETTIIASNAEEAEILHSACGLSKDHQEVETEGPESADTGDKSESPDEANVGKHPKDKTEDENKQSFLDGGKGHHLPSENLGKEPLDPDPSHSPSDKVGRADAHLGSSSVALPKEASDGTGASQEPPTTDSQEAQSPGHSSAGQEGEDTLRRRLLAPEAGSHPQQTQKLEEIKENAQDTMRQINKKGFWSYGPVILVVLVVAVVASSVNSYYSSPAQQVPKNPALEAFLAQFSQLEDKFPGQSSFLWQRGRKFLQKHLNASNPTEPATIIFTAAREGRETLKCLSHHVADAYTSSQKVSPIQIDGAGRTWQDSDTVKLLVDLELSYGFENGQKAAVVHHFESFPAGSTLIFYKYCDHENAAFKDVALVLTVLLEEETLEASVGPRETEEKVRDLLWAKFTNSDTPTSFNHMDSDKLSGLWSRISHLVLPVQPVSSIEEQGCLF
# [16] = E. coli growth modulation, two-sided OD650, primary screen, E. coli filamentation project, strain DRC41, 24 h (AID 1093); details: OD650, 24 h, higher = more signal, called active from +8 up or from −8 down;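 also: MC1000 strain lacking acrAB efflux and sulA so SOS filamentation is blocked; test concentration not given here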
# [17] = small-molecule microarray binders of probe aLefty2, primary screen, biochemical, biotinylated probe, 635/667 nm fluorescence (AID 1094); details: higher = more signal;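 also: score merges spot fluorescence near 667 nm with spot signal-to-noise ratio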
# [18] = test system: Noggin (protein binding on small-molecule microarray); assay: Noggin binders on small-molecule microarray, primary screen, biochemical, 635/667 nm fluorescence (AID 1095); details: 635 nm fluorescence, higher = more signal;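 also: score merges 667 nm feature fluorescence with signal to noise over triplicate slides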
# [19] = target: Neurogenic locus notch homolog protein 3 (Homo sapiens) (UniProt Q9UM47); assay: NOTCH3 binders on small-molecule microarray, primary screen, biochemical, 635/667 nm fluorescence (AID 1096); details: NOTCH3 binding, 635 nm fluorescence, higher = more signal
# Chain of Neurogenic locus notch homolog protein 3 (Homo sapiens) (Q9UM47 whole entry, looked up): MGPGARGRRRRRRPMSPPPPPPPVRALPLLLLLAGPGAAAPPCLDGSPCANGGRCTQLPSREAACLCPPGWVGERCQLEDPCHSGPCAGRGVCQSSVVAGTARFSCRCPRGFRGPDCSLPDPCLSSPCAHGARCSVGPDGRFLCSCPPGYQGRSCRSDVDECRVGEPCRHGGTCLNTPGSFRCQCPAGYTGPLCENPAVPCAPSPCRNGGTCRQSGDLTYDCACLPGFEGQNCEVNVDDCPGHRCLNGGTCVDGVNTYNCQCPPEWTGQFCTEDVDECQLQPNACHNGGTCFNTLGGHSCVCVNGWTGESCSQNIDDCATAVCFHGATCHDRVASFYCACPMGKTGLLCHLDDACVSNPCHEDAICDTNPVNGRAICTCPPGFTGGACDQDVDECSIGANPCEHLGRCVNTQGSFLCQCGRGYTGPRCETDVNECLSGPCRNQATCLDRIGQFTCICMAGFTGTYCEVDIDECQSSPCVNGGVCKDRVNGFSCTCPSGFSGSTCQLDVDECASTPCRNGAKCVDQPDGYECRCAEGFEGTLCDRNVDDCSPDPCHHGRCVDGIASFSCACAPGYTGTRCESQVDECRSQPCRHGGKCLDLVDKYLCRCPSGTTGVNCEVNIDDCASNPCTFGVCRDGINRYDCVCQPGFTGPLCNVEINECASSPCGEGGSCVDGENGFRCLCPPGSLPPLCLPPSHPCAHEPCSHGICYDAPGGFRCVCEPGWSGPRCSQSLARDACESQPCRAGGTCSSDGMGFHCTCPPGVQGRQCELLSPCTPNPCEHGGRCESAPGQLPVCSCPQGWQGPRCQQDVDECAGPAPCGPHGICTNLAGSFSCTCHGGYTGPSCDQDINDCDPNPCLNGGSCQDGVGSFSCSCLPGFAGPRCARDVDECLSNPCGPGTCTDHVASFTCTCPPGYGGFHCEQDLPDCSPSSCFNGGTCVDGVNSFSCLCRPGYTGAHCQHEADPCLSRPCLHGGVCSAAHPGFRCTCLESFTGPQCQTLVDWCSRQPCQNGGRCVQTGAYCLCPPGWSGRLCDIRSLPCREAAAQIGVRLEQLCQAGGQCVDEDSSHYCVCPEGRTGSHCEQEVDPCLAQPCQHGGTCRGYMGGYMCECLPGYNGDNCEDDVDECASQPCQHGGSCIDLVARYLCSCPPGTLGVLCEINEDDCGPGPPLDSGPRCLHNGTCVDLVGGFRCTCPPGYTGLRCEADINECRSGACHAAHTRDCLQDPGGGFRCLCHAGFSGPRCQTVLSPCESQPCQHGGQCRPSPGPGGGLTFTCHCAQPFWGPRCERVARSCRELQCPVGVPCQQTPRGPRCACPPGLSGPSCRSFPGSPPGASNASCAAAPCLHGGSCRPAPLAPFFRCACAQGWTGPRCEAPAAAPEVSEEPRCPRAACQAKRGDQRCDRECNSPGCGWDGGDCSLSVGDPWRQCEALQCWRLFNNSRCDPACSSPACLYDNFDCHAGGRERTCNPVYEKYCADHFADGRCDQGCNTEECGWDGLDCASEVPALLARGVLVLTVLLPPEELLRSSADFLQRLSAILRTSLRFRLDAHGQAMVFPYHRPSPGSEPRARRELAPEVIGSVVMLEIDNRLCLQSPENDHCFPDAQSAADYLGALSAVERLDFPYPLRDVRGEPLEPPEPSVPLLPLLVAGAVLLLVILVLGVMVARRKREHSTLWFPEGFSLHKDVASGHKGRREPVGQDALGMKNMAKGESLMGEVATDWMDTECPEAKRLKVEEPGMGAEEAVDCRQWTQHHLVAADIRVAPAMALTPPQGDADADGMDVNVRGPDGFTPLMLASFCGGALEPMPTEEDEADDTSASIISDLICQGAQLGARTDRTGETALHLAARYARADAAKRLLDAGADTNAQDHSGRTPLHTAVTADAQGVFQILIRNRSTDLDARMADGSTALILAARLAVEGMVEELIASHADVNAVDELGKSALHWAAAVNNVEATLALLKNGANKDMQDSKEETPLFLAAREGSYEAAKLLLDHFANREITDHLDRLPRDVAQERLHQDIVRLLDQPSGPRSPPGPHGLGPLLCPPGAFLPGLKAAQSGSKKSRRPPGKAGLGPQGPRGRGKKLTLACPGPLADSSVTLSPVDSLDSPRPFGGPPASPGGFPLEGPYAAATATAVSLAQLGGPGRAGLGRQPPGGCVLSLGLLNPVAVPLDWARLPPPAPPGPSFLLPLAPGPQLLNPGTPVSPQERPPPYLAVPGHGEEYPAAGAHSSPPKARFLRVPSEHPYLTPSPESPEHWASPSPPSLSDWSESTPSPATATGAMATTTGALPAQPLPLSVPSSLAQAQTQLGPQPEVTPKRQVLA
# [20] = small-molecule microarray binders of probe aEGFR, primary screen, biochemical, biotinylated probe, 635/667 nm fluorescence (AID 1097); details: higher = more signal;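 also: probe is a biotinylated anti-EGFR antibody binding compounds printed on slides; score combines fluorescence near 667 nm and signal to noise of each spot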
SMILES,composite z-score [1],composite z-score [2],composite z-score [3],composite z-score [4],composite z-score [5],composite z-score [6],composite z-score [7],z-score [8],composite z-score [9],composite z-score [10],composite z-score [11],z-score [12],z-score [13],z-score [14],composite z-score [15],z-score [16],composite z-score [17],composite z-score [18],composite z-score [19],composite z-score [20]
COc1cc2c(cc1O)C(c1cccs1)N(Cc1sc3ccccc3c1Cl)CC2 (stereo not given),-0.181,1.14,0.115,1.18,1.55,2.09,1.42,-0.19 (inactive),1.11,3.57,1.53,-0.642 (inactive),-1.93 (inactive),-1.63 (inactive),3.3,-0.31 (inactive),0.105,1.03,1.03,0.14
CC(C)CCC[C@@H](C)[C@H]1CC[C@@]2(C)C3=C(CC[C@]12C)[C@@]1(C)CC[C@H](OC(=O)c2ccccc2)C(C)(C)C1CC3 (stereo not given in full),-0.438,0.299,-0.0916,0.157,0.474,0.0304,-0.0239,-0.374 (inactive),0.526,0.93,-0.0528,-1.9 (inactive),-0.547 (inactive),-0.568 (inactive),-0.11,1.59 (inactive),-0.193,0.559,0.316,-0.0828
CC(CO)N1C(=O)[C@@H]2[C@H]3C(=O)OCC=C[C@H]3OC23C=CCN(c2ccc(Cl)cc2)C(=O)[C@@H]13 (stereo not given in full),1.22,-1.45,-0.19,-1.14,-1.68,-0.87,0.688,0.529 (inactive),-0.672,-0.169,-0.421,-0.686 (inactive),-0.244 (inactive),-0.404 (inactive),-0.391,0.612 (inactive),0,-2.26,-1.05,-0.297
Nc1cc(Br)ccc1C(=O)O,-0.0861,0.0499,-0.17,0.307,0.314,0.505,0.742,0.0039 (inactive),0.195,-0.229,0.409,-0.585 (inactive),-1.64 (inactive),-0.0096 (inactive),0.568,-1.2 (inactive),-0.0664,0.136,0.332,-0.0961
[N-]=[N+]=NCc1ccccc1[C@@H]1OC(c2ccc(OCCCO)cc2)=N[C@]1(Cc1ccccc1N=[N+]=[N-])C(=O)N1CCCCC1,-0.0244,1.17,-0.0599,0.227,1.55,1.16,1.23,-0.878 (inactive),0.882,0.38,1.38,-0.0524 (inactive),-1.17 (inactive),2.24 (inactive),3.18,0.379 (inactive),0.0216,0.345,0.921,0.706
CCCC=C(CCC)[C@@H](NC(=O)CCc1ccccc1)c1ccc(C(F)(F)F)cc1,0.304,0.0979,0.0836,0.0199,1.53,1.51,0.969,-0.129 (inactive),0.821,0.107,1.1,-0.296 (inactive),-1.19 (inactive),0.654 (inactive),3.4,-0.604 (inactive),0.201,0.0368,1.12,-0.0423
COCC(=C=CC[C@H](O)c1cccc(OCCO)c1)C[C@H](O)COCc1ccccc1,0.0102,0.823,-0.0602,0.427,0.276,1.51,1.31,0.574 (inactive),0.256,-0.476,0.949,-0.244 (inactive),-1.43 (inactive),-0.271 (inactive),2.22,-0.142 (inactive),0.084,0.546,0.237,0.0167
CCCCCCCCCCC(O)C1C=CC2C(=O)N(C)C(=O)C2N1Nc1cc(OC)c(OC)c(OC)c1 (stereo not given),0.736,-0.157,-0.194,-0.873,-0.717,0.55,-0.199,0.507 (inactive),0.0296,-0.21,-0.415,0.692 (inactive),0.134 (inactive),-1.17 (inactive),1.54,-1.74 (inactive),-0.161,-1.3,-0.713,-0.189
NC(=O)N1C(=O)C2C(C1=O)C1C=C(CCCO)C2C(C2CC2)N1Cc1cccc(OC(F)(F)F)c1 (stereo not given),-0.284,0.497,-0.139,-0.238,-0.22,1.95,1.3,0.0154 (inactive),-0.108,-0.122,0.639,-0.897 (inactive),-0.497 (inactive),-1.47 (inactive),2.63,-0.284 (inactive),-0.249,-0.0319,-0.538,-0.184
CCOC(=O)C[C@H]1[C@H](OC(=O)c2cc3ccccc3oc2=O)[C@@H](NC(=O)c2ccc3ccccc3c2)c2cc(OCCCO)ccc2N1C(=O)Cc1ccc(OC)cc1,-0.59,-0.0976,-0.196,0.531,0.759,0.711,0.936,-0.0206 (inactive),0.73,0.0505,0.631,0.173 (inactive),0.106 (inactive),-1.33 (inactive),2.48,-0.436 (inactive),-0.0359,0.405,0.872,0.0009
C=CCN1C(=O)[C@@]2(O[C@@H](CCO)[C@H]([Si](C)(C)c3ccc(OC)cc3)[C@H]2C)c2cc(N3CCOC3=O)ccc21,-0.0204,0.0241,-0.0455,0.448,0.165,1.21,1.09,-1.66 (inactive),0.162,-0.236,0.989,1.53 (inactive),0.885 (inactive),9.68 (active),1.86,0.976 (inactive),-0.0755,-0.355,0.347,-0.134
COc1cc(NN2C(C(O)c3cc(OC)c(OC)c(OC)c3)C=CC3C(=O)N(c4ccccc4)C(=O)C32)cc(OC)c1OC (stereo not given),0.457,0.512,0.432,1.09,1.57,1.79,1.38,0.997 (inactive),0.669,-0.0631,1.51,0.613 (inactive),0.712 (inactive),0.219 (inactive),2.93,-1.94 (inactive),0.688,1.34,1.02,0.139
COc1ccc([Si](C)(C)[C@@H]2[C@@H](CC(=O)N3Cc4ccccc4C[C@H]3CO)O[C@]3(C(=O)N(c4ccccc4)c4ccccc43)[C@H]2C)cc1,0.485,1.02,0.411,0.934,0.627,2.35,1.16,-3.5 (inactive),1.43,0.433,1.41,1.18 (inactive),1.4 (inactive),2.93 (inactive),1.88,0.774 (inactive),0.541,1.71,1.05,0.13
O=C1OCC=C[C@H]2OC34C=CCN(c5ccc6ccccc6c5)C(=O)[C@H]3N(CCCCCO)C(=O)[C@@H]4[C@@H]12 (stereo not given in full),1.43,-0.964,-0.0407,-0.61,-0.994,2.26,1.39,-0.139 (inactive),-0.356,-0.338,-0.6,-0.594 (inactive),-0.955 (inactive),-0.515 (inactive),3.68,0.198 (inactive),0.306,-1.65,-1.04,-0.177
COc1ccc(C(=O)Nc2cccc(CN3C(=O)[C@@]4(O[C@@H](CC(=O)N(CCO)Cc5ccccc5)[C@H]([Si](C)(C)c5ccc(OC)cc5)[C@H]4C)c4ccccc43)c2)cc1,-0.117,0.741,-0.119,0.079,-0.342,0.585,1.09,-2.55 (inactive),-0.141,0.0274,0.931,-1.42 (inactive),-0.9 (inactive),2.85 (inactive),1.94,0.904 (inactive),-0.175,0.8,0.487,-0.201
Cc1ccc([C@H]2C(C(=O)O)=C[C@@H](C(C)(C)C)N2S(=O)(=O)c2ccc(C)cc2)cc1,0.137,-0.0985,0.17,0.965,1.55,1.54,1.17,-2.04 (inactive),0.734,0.235,1.39,-0.225 (inactive),0.289 (inactive),0.118 (inactive),3.25,-1.01 (inactive),0.118,0.101,1.04,0.155
CN1C(=O)C2C(C1=O)C1C=C(CCCO)C2C(C2CC2)N1Cc1cc2c(cc1Br)OCO2 (stereo not given),0.454,0.919,-0.141,0.271,0.713,1.24,1.29,-0.999 (inactive),0.252,-0.201,0.84,-3.43 (inactive),-1.03 (inactive),-0.932 (inactive),2.82,0.307 (inactive),0.183,0.304,0.699,0.0185
[N-]=[N+]=NCc1ccccc1[C@@H]1OC(c2ccc(OCCCO)cc2)=N[C@]1(Cc1ccccc1)C(=O)NCCN1CCOCC1,0.32,0.0026,0.159,1.1,1.4,1.25,1.23,0.106 (inactive),1.09,-0.126,1.53,0.469 (inactive),0.75 (inactive),0.83 (inactive),2.92,1.11 (inactive),0.242,0.512,1.09,0.591
COC(=O)[C@@]1(Cc2ccc(OC)cc2)[C@H]2c3cc(C(=O)N4CCCC4)n(Cc4ccc(S(C)(=O)=O)cc4)c3C[C@H]2CN1C(=O)c1ccccc1,0.438,-0.208,0.296,0.587,1.59,2.07,1.31,0.862 (inactive),1.25,0.0053,-0.42,-0.288 (inactive),0.868 (inactive),1.16 (inactive),3,-0.247 (inactive),0.205,0.419,1.02,0.297
Cc1ccc(F)cc1S(=O)(=O)N[C@@H]1CCN(Cc2cccc3[nH]ccc23)C1,1.05,0.871,-0.0894,0.513,0.37,1.38,0.379,-0.762 (inactive),-0.0112,-0.0994,0.317,0.84 (inactive),-1.02 (inactive),-0.639 (inactive),-0.466,-0.833 (inactive),-0.0728,0.586,0.56,0.137
